{"source": "the supplement of paper PMC11732987", "about": "“Enantioselective OTUD7B fragment discovery through chemoproteomics screening and high-throughput optimisation” (Communications Chemistry, 2025)", "assay_in_all_cases": "log2 ratio of Biotin-Ahx-Ub-VS probe labelling (fragment/DMSO); higher = less target engagement (more negative = stronger competition), active = hit call of the paper (q ≤ 0.05, log2 ratio ≤ -1)", "conditions_in_all_cases": "compound concentration: 200 uM; treatment time: 3 h", "key": {"ALG13": {"target": "T1, ALG13 (UniProt Q9NP73)", "T1 sequence (whole entry)": "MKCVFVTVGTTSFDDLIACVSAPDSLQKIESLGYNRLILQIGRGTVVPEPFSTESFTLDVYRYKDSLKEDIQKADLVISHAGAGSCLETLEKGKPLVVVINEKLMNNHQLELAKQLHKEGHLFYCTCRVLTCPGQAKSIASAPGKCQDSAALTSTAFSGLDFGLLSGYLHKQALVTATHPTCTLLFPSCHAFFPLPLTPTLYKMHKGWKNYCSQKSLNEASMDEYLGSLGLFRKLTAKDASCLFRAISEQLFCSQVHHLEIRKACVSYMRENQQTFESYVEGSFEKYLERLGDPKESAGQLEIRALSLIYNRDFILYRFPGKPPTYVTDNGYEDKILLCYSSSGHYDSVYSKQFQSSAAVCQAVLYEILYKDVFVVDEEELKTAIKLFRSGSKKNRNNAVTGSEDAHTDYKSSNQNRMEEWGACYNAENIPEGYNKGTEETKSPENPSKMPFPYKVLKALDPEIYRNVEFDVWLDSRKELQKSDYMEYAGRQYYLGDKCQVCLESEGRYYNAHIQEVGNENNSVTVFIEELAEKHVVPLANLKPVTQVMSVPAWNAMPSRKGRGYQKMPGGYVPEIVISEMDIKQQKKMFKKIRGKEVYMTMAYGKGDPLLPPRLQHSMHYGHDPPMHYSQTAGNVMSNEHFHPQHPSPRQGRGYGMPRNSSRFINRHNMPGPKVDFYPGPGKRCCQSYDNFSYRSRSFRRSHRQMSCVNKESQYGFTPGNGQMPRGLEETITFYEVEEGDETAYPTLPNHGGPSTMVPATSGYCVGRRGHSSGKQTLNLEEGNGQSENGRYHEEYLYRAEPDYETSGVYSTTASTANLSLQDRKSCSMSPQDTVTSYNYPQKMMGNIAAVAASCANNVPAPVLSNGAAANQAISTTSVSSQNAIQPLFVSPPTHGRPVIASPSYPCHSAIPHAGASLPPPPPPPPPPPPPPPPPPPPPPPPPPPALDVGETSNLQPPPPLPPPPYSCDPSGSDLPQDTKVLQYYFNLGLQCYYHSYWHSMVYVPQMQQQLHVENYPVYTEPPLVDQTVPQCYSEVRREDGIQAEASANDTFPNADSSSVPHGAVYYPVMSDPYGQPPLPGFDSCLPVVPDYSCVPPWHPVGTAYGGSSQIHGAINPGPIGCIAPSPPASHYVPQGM", "outline": "(§1)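 Triplicate samples of HEK293T lysate, 495 µg each, received fragment at 200 µM or vehicle for 3 h, followed by Biotin-Ahx-Ub-VS (0.5 µM final) for 1 h. After NeutrAvidin enrichment of labelled DUBs and LysC/trypsin digestion, peptides were run by diaPASEF LC-MS/MS. The values are average log2 fragment/vehicle ratios from global-median-normalised Spectronaut label-free quantities, tested by unpaired t-test on proteins having ≥2 unique peptides.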"}, "ATXN3": {"target": "ATXN3 (UniProt P54252)", "sequence (P54252 whole entry)": "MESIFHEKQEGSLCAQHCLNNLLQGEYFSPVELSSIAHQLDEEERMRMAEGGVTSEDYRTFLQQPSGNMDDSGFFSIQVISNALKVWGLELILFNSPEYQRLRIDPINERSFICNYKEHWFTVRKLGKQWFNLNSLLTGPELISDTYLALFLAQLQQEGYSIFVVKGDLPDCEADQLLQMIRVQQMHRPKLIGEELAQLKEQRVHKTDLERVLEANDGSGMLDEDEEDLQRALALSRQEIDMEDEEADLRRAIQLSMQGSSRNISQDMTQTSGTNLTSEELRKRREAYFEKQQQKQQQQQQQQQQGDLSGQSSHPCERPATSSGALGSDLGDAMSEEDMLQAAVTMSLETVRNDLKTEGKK", "outline": "as §1"}, "BAP1": {"target": "T2, BAP1 (UniProt Q92560)", "T2 sequence (whole entry)": "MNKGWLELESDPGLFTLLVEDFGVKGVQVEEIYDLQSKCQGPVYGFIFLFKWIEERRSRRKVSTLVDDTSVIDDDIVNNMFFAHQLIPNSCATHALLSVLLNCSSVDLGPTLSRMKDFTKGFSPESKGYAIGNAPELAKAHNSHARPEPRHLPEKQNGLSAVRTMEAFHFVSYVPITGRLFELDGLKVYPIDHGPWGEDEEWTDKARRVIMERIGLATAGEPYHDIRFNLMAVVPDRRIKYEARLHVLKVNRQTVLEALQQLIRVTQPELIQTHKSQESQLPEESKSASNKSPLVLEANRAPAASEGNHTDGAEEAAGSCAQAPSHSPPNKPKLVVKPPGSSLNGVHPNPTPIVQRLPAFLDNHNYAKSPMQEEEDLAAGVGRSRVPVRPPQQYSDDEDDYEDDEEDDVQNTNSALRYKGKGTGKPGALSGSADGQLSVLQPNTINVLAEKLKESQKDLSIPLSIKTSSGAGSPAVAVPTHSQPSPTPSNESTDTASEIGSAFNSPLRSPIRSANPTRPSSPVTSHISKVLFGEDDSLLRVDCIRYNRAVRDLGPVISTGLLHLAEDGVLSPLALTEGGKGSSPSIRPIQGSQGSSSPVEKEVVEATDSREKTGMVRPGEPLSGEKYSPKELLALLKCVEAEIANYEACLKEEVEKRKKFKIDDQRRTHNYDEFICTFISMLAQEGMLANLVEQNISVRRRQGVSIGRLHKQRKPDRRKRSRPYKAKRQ", "outline": "as §1"}, "EIF3F": {"target": "EIF3F (UniProt O00303)", "sequence (O00303 whole entry)": "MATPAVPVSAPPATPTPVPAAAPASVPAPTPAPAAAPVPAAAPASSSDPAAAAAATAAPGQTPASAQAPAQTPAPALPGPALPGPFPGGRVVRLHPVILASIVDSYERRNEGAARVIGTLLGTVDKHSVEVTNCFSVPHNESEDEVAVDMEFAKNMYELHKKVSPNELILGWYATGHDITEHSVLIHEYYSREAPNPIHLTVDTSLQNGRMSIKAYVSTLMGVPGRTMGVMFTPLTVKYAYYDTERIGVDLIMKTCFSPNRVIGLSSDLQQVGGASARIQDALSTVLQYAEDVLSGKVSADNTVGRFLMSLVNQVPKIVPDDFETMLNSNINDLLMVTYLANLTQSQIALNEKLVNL", "outline": "as §1"}, "EIF3H": {"target": "EIF3H (UniProt O15372)", "sequence (O15372 whole entry)": "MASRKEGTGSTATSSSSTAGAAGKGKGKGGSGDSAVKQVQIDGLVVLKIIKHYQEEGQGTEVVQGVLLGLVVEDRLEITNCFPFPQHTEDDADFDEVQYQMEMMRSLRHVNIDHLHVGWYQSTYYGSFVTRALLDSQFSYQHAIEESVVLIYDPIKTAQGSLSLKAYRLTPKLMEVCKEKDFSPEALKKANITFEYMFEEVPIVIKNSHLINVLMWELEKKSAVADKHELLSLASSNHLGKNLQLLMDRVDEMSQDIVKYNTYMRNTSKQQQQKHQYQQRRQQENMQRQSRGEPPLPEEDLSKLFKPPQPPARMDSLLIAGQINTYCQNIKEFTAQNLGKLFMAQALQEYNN", "outline": "as §1"}, "FAM105A": {"target": "T3, FAM105A (UniProt Q9NUU6)", "T3 sequence (whole entry)": "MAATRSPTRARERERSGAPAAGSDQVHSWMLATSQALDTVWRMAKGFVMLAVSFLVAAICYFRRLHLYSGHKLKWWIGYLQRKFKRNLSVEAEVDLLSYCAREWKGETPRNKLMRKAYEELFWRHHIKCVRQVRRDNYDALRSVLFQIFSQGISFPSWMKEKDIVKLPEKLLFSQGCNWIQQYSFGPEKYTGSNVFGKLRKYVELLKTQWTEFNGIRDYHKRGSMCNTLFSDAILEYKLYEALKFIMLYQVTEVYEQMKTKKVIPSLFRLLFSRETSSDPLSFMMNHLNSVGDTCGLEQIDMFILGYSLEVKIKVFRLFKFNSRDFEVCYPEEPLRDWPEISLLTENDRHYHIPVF", "outline": "as §1"}, "OTUB1": {"target": "OTUB1 (UniProt Q96FW1)", "sequence (Q96FW1 whole entry)": "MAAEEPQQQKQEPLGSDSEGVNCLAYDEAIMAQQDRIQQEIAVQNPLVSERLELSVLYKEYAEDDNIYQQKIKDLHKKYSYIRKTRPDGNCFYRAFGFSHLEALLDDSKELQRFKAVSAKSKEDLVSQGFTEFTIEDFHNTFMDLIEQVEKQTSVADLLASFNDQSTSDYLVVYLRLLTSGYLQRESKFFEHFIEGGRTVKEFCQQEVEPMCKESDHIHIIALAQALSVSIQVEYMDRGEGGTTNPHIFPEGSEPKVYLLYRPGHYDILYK", "outline": "as §1"}, "OTUD4": {"target": "T4, OTUD4 (UniProt Q01804)", "T4 sequence (whole entry)": "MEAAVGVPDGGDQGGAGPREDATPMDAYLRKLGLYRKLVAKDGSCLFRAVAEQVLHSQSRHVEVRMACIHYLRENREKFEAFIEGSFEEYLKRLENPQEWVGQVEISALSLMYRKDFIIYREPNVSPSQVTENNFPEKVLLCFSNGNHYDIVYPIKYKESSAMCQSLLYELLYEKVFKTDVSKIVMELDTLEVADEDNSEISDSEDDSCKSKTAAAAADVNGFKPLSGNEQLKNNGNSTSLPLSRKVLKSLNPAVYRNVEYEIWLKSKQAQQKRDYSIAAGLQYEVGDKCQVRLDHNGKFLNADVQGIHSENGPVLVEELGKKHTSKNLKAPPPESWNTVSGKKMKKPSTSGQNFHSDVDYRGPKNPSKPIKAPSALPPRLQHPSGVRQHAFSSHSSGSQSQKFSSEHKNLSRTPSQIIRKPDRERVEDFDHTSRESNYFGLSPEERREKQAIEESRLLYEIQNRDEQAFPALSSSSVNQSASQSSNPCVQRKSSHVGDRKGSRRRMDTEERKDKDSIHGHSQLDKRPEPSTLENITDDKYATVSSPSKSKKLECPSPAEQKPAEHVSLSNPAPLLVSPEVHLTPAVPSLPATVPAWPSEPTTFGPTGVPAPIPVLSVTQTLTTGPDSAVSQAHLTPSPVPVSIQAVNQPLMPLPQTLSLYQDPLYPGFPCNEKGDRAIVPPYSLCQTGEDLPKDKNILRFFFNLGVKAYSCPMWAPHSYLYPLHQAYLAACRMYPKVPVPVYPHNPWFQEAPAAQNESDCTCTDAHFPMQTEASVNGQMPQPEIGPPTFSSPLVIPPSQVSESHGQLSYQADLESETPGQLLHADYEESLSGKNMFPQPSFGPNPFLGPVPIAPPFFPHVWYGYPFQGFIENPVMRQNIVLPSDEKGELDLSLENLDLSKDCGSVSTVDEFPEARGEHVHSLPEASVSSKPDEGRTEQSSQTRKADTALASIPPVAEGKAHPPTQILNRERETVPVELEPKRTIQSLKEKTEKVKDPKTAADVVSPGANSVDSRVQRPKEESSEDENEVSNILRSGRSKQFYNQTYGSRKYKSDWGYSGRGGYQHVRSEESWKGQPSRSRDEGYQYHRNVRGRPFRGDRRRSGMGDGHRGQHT", "outline": "as §1"}, "OTUD5": {"target": "T5, OTUD5 (UniProt Q96G74)", "T5 sequence (whole entry)": "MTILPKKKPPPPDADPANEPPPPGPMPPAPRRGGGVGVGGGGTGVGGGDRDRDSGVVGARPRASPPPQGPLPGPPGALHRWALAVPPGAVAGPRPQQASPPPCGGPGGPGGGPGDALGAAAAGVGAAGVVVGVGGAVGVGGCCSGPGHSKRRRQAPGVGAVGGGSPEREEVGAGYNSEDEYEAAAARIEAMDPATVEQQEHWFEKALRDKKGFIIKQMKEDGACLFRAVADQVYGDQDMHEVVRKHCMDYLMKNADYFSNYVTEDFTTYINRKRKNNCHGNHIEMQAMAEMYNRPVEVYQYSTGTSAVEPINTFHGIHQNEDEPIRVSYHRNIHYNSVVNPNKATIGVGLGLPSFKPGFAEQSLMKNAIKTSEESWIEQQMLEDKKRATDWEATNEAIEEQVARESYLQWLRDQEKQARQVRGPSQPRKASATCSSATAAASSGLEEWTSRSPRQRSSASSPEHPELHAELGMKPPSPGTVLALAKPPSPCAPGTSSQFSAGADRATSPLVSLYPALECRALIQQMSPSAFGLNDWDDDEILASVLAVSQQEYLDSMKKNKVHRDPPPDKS", "outline": "as §1"}}, "note": "Values without a mark were called inactive.", "data": [{"compound": "CN(C(=O)CCl)c1nc2ccccc2s1", "values": [{"measurement": "log2 ratio of Biotin-Ahx-Ub-VS probe labelling", "setting": "ALG13", "result": 0.217}, {"measurement": "log2 ratio of Biotin-Ahx-Ub-VS probe labelling", "setting": "ATXN3", "result": -0.82}, {"measurement": "log2 ratio of Biotin-Ahx-Ub-VS probe labelling", "setting": "BAP1", "result": -0.457}, {"measurement": "log2 ratio of Biotin-Ahx-Ub-VS probe labelling", "setting": "EIF3F", "result": -0.117}, {"measurement": "log2 ratio of Biotin-Ahx-Ub-VS probe labelling", "setting": "EIF3H", "result": 0.0319}, {"measurement": "log2 ratio of Biotin-Ahx-Ub-VS probe labelling", "setting": "FAM105A", "result": 0.108}, {"measurement": "log2 ratio of Biotin-Ahx-Ub-VS probe labelling", "setting": "OTUB1", "result": -0.597}, {"measurement": "log2 ratio of Biotin-Ahx-Ub-VS probe labelling", "setting": "OTUD4", "result": -0.0109}, {"measurement": "log2 ratio of Biotin-Ahx-Ub-VS probe labelling", "setting": "OTUD5", "result": "-1.02 (active)"}]}]}
